# Data from paper PMC4336329 (PLoS ONE, 2015).
# About 14,000 (4.5%) of roughly 310,000 compounds showed an effect of 50% or more. The effect is printed as a negative number. The sample as a whole holds a higher share of strong results than the screen did.
# Target: human ether-à-go-go-related gene (hERG) potassium channel (human, UniProt Q12809)
# Assay: primary screen, population patch clamp on CHO cells stably expressing hERG; higher = less effect of the substance
# 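Also: peak tail current of the secondary pulse compared with the same well before compound.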
# Chain of human ether-à-go-go-related gene (hERG) potassium channel (Q12809 whole entry, looked up): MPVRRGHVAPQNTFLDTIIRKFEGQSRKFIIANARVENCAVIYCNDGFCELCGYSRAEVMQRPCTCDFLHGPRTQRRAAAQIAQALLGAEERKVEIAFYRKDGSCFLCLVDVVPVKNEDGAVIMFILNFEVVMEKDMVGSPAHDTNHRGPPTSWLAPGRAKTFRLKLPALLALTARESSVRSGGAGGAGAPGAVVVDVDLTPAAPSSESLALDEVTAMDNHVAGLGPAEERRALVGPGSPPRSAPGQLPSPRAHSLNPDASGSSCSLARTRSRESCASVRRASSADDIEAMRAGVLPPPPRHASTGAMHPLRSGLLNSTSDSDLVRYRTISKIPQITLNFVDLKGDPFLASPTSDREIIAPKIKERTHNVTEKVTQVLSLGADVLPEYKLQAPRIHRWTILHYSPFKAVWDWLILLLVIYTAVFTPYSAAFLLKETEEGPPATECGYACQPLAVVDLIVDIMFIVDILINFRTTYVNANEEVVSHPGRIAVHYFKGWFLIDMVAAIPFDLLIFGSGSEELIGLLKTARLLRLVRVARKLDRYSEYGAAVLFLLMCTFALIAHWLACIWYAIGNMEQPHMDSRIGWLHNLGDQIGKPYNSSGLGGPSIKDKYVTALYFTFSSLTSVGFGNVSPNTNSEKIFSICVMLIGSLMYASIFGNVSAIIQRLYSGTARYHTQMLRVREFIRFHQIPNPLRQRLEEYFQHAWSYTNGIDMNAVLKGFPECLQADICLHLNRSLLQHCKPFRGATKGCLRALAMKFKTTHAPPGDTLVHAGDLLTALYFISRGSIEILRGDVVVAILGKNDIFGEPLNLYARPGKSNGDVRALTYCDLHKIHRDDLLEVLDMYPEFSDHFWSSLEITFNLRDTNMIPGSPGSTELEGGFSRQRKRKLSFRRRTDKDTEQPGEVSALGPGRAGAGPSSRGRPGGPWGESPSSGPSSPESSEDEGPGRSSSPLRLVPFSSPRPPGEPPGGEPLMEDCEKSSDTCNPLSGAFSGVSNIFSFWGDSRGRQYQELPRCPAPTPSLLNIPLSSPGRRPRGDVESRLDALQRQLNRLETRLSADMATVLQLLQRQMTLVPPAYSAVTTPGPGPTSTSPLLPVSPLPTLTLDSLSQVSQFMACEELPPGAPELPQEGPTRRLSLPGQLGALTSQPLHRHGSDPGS
row,Structure (SMILES),"hERG current change (%, negative = inhibition) at 10uM [%]"
1,CCCN1CCN(CC(=O)Nc2cc(OCC)ccc2OCC)CC1.Cl,-57.6
2,COc1cccc(OCC(O)CN2CCN(c3ccccc3)CC2)c1.Cl (stereo not shown),-43.4
3,COc1cc(-c2nnc3sc(C4CCCCC4)nn23)cc(OC)c1OC,-43.7
4,O=C(CSc1ccc2nnc(-c3ccccn3)n2n1)Nc1ccc2c(c1)OCCO2,-40.6
5,O=C(NCC(=O)N(c1cccnc1)C(C(=O)NC1CCCC1)c1ccccc1F)c1ccco1 (stereo not shown),-0.301
6,CC(=O)Nc1ccc(C(=O)OCC(=O)NCc2ccccc2)cc1,11.9
7,S=C(NCc1ccco1)N1CCN(Cc2ccc(Cl)cc2Cl)CC1,-36.3
8,CCc1ccccc1NC(=S)N(CCN1CCCCCC1)Cc1ccco1,-46.8
9,COc1ccc(CN(C(=O)c2ccco2)C2CCS(=O)(=O)C2)cc1 (stereo not shown),-1.27
10,COc1ccc(NC(=S)N(CCCN2CCC(C)CC2)Cc2cccs2)cc1Cl,-73.1
11,COc1ccccc1CNC(=O)c1cc2c(s1)CS(=O)(=O)C2,10.3
12,Cc1cccn2c(CN3CCCC(c4ccccc4)C3)c(C(=O)N3CCOCC3)nc12 (stereo not shown),-68.7
13,CCOc1ccccc1CN1CCN(S(=O)(=O)CC)CC1.O=C(O)C(=O)O,10.7
14,CCn1c(=O)c(C(=O)CN2CCOCC2)c(N)n(Cc2ccccc2)c1=O,-19
15,CCN(CC)CCN(Cc1cc2cc(C)ccc2[nH]c1=O)C(=O)Nc1ccccc1OC,-62.2
16,Cc1c(NC(=O)CSc2n[nH]c(-c3ccccc3)n2)c(=O)n(-c2ccccc2)n1C,3.93
17,CCOC(=O)C1CCN(CC(=O)c2c(C)[nH]c3ccccc23)CC1,-39.7
18,Cc1cc(C)cc(NS(=O)(=O)c2ccc(NC(=O)C3CCCCC3C(=O)O)cc2)c1 (stereo not shown),2.18
19,CCN1/C(=C/C(C)=C/c2sc3ccccc3[n+]2CC)Sc2ccccc21.[I-],-78.8
20,O=C(NC1CCS(=O)(=O)C1)c1ccc(-c2ccc(Br)cc2)o1 (stereo not shown),-20.9
21,COC(=O)c1ccc(OC)c(CSc2nnc(-c3ccc(C(C)(C)C)cc3)o2)c1,9.83
22,Cc1cc(C)c(OCCNCc2ccccc2)c(C)c1.O=C(O)C(=O)O,-5.71

row,Structure (SMILES),"hERG current change (%, negative = inhibition) at 10uM [%]"
1,Cc1cc(-c2ccc(C)c(S(=O)(=O)NCCN3CCC(C)CC3)c2)on1,-12.8
2,Cc1ccc(S(=O)(=O)Nc2c(NC3CCCCC3)c3ccccc3oc2=O)cc1,-33.9
3,O=C(CCc1nc2ccccc2c(=O)[nH]1)Nc1cc(C(F)(F)F)ccc1N1CCOCC1,-35.3
4,O=C(CCNS(=O)(=O)c1cccc2nsnc12)NC1CCCc2ccccc21 (stereo not shown),9.49
5,CCc1ccccc1NC(=O)CCCN1C(=O)C2CC=CCC2C1=O (stereo not shown),12
6,O=C(N/N=C/c1cccc([N+](=O)[O-])c1)C1CC(=O)N(c2ccc(Br)cc2)C1 (stereo not shown),-46.6
7,O=C(Cn1c(=O)cnc2ccccc21)Nc1cccc(S(=O)(=O)N2CCOCC2)c1,-21
8,Cc1ccccc1C(=O)NNC(=O)/C=C\C(=O)O,-11.1
9,COc1ccc(C(=O)N/C(=C\c2cn(C)c3ccccc23)C(=O)N2CCN(C)CC2)cc1OC,-3.26
10,O=C(Nc1ccccc1N1CCCC1)c1cccnc1,-0.385
11,COc1ccc(/C=N/c2nc3ccccc3n2CCN2CCCCC2)cc1OC,-14.3
12,Cc1nc2c([nH]1)C1(CCN(Cc3ccccc3)CC1)C(C#N)=C(N)O2.Cl,-52.5
13,COc1ccc(/C=C/C(=O)Nc2ccccc2C(F)(F)F)cc1OC,-4.62
14,CCCCCCCCCCCCCCCCn1cc[n+](C)c1.[Br-],-18.4
15,CCOc1ccc(C(=O)COC(=O)CC)cc1,4.46
16,O=C(Cc1cccs1)Nc1ccc(S(=O)(=O)N2CCCC2)cc1,10.6
17,CCN1CCN(c2cc(C)c3cc(NC(=S)NCCN(C)C)ccc3n2)CC1,3.21
18,O=C(NCCCN1CCN(c2cccc(Cl)c2)CC1)c1ccc(N2CCCC2=O)cc1,-26.4
19,CC(C)N1CCc2c(sc(NC(=O)c3ccc(C(=O)c4ccccc4)cc3)c2C(N)=O)C1.Cl,-38.2
20,COCCN1CCN(C(=O)c2cc(COc3cc(C)ccc3C)on2)CC1,1.06
21,CC(C)N(Cc1nnc(-c2ccc(Cl)cc2)o1)C(=O)c1cc2ccccc2o1,-40.1
22,CCCCN(C)C(=O)c1nc2ccccn2c1CN1CCN(C/C=C/c2ccccc2)CC1,-83.9

row,Structure (SMILES),"hERG current change (%, negative = inhibition) at 10uM [%]"
1,COc1ccccc1/C=C/C(=O)NC(=S)N(C)C1CCCCC1,1.35
2,COc1ccc(OC)c(NC(=O)C2CCCN(S(=O)(=O)c3ccc(-n4cnnn4)cc3)C2)c1 (stereo not shown),-12.5
3,CCOC(=O)N1CCN(C(=O)CN(C2CCCCC2)S(=O)(=O)c2ccc(Cl)cc2)CC1,-47.8
4,O=C(CSc1nnc(Cc2cccs2)n1Cc1ccco1)Nc1ccc(Cl)cc1Cl,-57.1
5,COc1ccc(OC)c(S(=O)(=O)Nc2c(F)cccc2F)c1,16
6,CN1C[C@@H]2C(c3ccc(C(F)(F)F)cc3)C3(c4ccccc4)CC2(C3)[C@H]1c1ccccc1 (stereo partly shown),-1.14
7,Cc1ccc(NC(=O)COC(=O)Cc2cccs2)cc1S(=O)(=O)N1CCOCC1,-23.5
8,Br.CCCCn1c(=N)n(CC(=O)c2ccc(OC)cc2)c2ccccc21,-73.6
9,Cc1cccc(N2CN=C3SCC(=O)N3C2)c1,0.175
10,O=C1c2ccccc2C(=O)C1c1ccc2ccccc2n1,-13.4
11,CCCCOc1ccc(C(=O)N/C(=C/C=C/c2ccccc2)C(=O)O)cc1,19.8
12,Cl.ClCCN1C2=NCCCN2c2ccccc21,-26.4
13,Cc1cc(=O)oc2cc(OCC(O)CN3CCN(c4ccccc4)CC3)ccc12.Cl (stereo not shown),-47.4
14,CCOc1ccc(C(=O)Nc2ccccc2N2CCCC2)cc1,-22.8
15,COc1ccc(CN(C)CC(=O)Nc2ccc(N3CCOCC3)cc2)cc1OC,-7.84
16,CCOc1cccc2sc(N(CCCN(C)C)C(=O)c3ccc(S(=O)(=O)N4CCCCCC4)cc3)nc12.Cl,7.67
17,CCn1c(SCC(=O)c2ccc3ccccc3c2)nnc1-c1cccs1,-8.29
18,Cc1ccc(-n2c(SCCN)nnc2-c2cccc(C)c2)cc1.O=C(O)C(=O)O,-38
19,CCOC(=O)N1CCN(S(=O)(=O)c2ccc(-n3cnnn3)cc2)CC1,-61.4
20,COc1ccc(C(=O)c2c[nH]c(C(=O)NCc3cccnc3)c2)cc1,-12.7
21,CCC1CCCCN1C(=S)Nc1cccc(S(=O)(=O)N(C)C)c1 (stereo not shown),-6.73
22,O=C(O)c1cccc(NS(=O)(=O)c2ccc(Oc3ccc(S(=O)(=O)Nc4cccc(C(=O)O)c4)cc3)cc2)c1,20.3

row,Structure (SMILES),"hERG current change (%, negative = inhibition) at 10uM [%]"
1,O=C(NCCCN1CCOCC1)c1ccccc1N1C(=O)[C@@H]2Cc3c([nH]c4ccccc34)C(c3ccc(F)cc3)N2C1=O (stereo partly shown),-68
2,COc1ccc(Cl)cc1NC(=S)N1CCN(c2ncccn2)CC1,13.6
3,C=CCN(CC=C)C(=O)C1CCN(S(=O)(=O)c2ccc(N3CCCC3=O)cc2)CC1,5.01
4,O=C(CSc1nc(-c2ccccc2F)nc2nc[nH]c12)Nc1c(Cl)cc(Cl)cc1Cl,-6.09
5,CC(OC(=O)c1ccccc1NCc1ccco1)C(=O)Nc1ncc(Cl)cc1Cl (stereo not shown),2.95
6,CN(CC(=O)Nc1ccc(SC(F)F)cc1)C1CCCCC1,-70
7,Cc1c(C(=O)NNC(=O)c2ccncc2)oc2ccc(Br)cc12,-68.5
8,c1ccc2oc(-c3[nH]ncc3CN3CCSCC3)cc2c1,-5.92
9,Cc1nc(N2CCN(C(=O)c3ccco3)CC2)c2c3c(sc2n1)CCCC3,-64.1
10,COc1ccc(C(=O)N(C)c2ccccc2C(=O)NCCc2ccccc2)cc1,-20.2
11,CC(C)Cc1ccc(C(=O)Nc2ccc(Cc3ccncc3)cc2)o1,-57.6
12,CC(C)(C)C(=O)Oc1ccc2cc(-c3ccc4ccccc4n3)c(=O)oc2c1,-10.5
13,Cc1ccc(Nc2nc(N)nc(CN3CCc4ccccc4C3)n2)cc1,-72.2
14,Cc1cc(NC(=O)c2cc(-c3ccccc3Cl)nc3ccccc23)no1,-0.229
15,O=C(Nc1ccccc1C(=O)NCCCN1CCOCC1)c1cccc([N+](=O)[O-])c1,-52.7
16,CN(C)CCOC(=O)c1cn(Cc2ccccc2)c2ccccc12.Cl,-59.1
17,C=CCn1c(SCC(=O)Nc2cc(C)cc(C)c2)nnc1-c1cnccn1,-29.6
18,CCCn1c(C)cc(C(=O)CSc2nc3nc(C)cc(C)n3n2)c1C,6.97
19,COc1ccc(C(OCC(O)CNC(C)c2ccccc2)c2ccc(OC)cc2)cc1 (stereo not shown),-52.4
20,O=C(c1ccc(F)cc1)N1CCN(c2cc(N3CCCCC3)c(F)cc2[N+](=O)[O-])CC1,-24.6
21,COc1cc(Cl)c(C)cc1NC(=O)CSc1ccccc1,5.58
22,CN(C)C(=S)c1ccc2ccccc2n1,17.1
